Assay results as given in ChEMBL document CHEMBL4513216, “Probing the Open Global Health Chemical Diversity Library for Multistage-Active Starting Points for Next-Generation Antimalarials” (ACS Infect Dis, 2020).
The campaign covered roughly 69,000 compounds. About 8,600 (12%) showed an effect of 50% or more. This excerpt belongs to a sample that is enriched for strong results.

Each compound was assayed on Plasmodium berghei (assay: Screen against P. berghei liver stage (PbLuc), transformed with Luciferase, at 10uM). Settings: tested at 10 uM.
Type: functional, HepG2

| Compound | INHIBITION |
| --- | --- |
| CC(C)c1nccn1C1CCCN(C(=O)C2=NN(C)C(=O)CC2)C1 (stereo not drawn) | 14.4% |
| CCn1cc(CN2CCCN(C(=O)CCc3cnn(C)c3)CC2)cn1 | 15.5% |
| CC(C)(C)c1nc(CN(Cc2cccs2)C2CCS(=O)(=O)C2)cs1 (stereo not drawn) | 59.4% |
| Cc1nc(C2CCCN2C(=O)c2ccc(F)cc2)ncc1C(N)=O (stereo not drawn) | 55.6% |
| Cc1cc(C)n(C2CCCN(C(=O)CCOc3ccccc3F)C2)n1 (stereo not drawn) | -11.4% |
| CCN1CCC2(COCc3cnc(NCC4CC4)nc32)C1 (stereo not drawn) | 13.5% |
| CC[C@@H](c1ccccc1)n1c(CN)n[nH]c1=O | 4.48% |
| CCOC(=O)[C@]12CCCN(Cc3nccs3)C[C@H]1CN(C(C)=O)C2 | -1.64% |
| CC(C)Nc1ncnc2c1CCN(Cc1nccn1C)CC2 | 24.9% |
| CCOCc1cnc2n1CCN(C(=O)Cc1ccco1)C2C (stereo not drawn) | 10.5% |
| O=C(Nc1ccccc1)N1CCN(Cc2noc(C3CC3)n2)CC1 | 17.4% |
| CCN1CCC2(CCC1=O)CN(c1ccnc(SC)n1)CCN2C (stereo not drawn) | 8.57% |
| Cc1nn(C)c2nc(N(CCN(C)C)C3CCCC3)sc12 | 53% |
| NC(=O)C1CCCN1Cc1cccc(NC(=O)c2cc(Cl)cc(Cl)c2)c1 (stereo not drawn) | 68.8% |
| COc1ncccc1NC(=O)NC(CCCO)c1ccccc1 (stereo not drawn) | 25.4% |
| Cc1c(Cl)cccc1NC(=O)CN(Cc1cccnc1)C(C)C | 73.2% |
| Cc1cc(CN2C[C@@H](C)[C@@]3(CCN(C)C3=O)C2)oc1C | 65.9% |
| Cc1ccc(NC2(C(=O)NCCCc3c(C)n[nH]c3C)CCCC2)cc1 | -40.9% |
| COCc1cc(NCc2ccccc2-n2cncn2)ncn1 | 15.7% |
| O=C(Nc1ccc(I)cc1C(=O)NCCN1CCOCC1)c1ccco1 | 52.2% |
| CN(C)CCOCC1CN(CCN(C)C)Cc2ccnn2C1 (stereo not drawn) | -4.23% |
| Cc1ncsc1CCN(C)C(=O)CN1C(=O)OC[C@@H]1c1ccccc1 | 66.5% |
| CC[C@@H](Cn1ncc2ccccc2c1=O)NC(=O)c1cnccn1 | -3.94% |
| Cc1cccn2c(=O)cc(OC(=O)c3ccccc3)nc12 | -19.7% |
| CC(C)Cc1nc(CCn2cncn2)n(-c2ccc3c(c2)OCCO3)n1 | 41.2% |
| Cc1noc(C)c1CN(C)Cc1csc(-c2ccc(F)cc2)n1 | 77.4% |

| Compound | INHIBITION |
| --- | --- |
| CN(Cc1cccc(Cl)c1)S(=O)(=O)N1CCOCC1 | -14.2% |
| Cc1cnccc1-c1cnn(CCNC(=O)c2cccnc2)c1C1CC1 | 16.5% |
| CCOCC1c2c(ncn2C)CCN1C(=O)c1cnc(C)cn1 (stereo not drawn) | 57.5% |
| Cc1ccc(OCC(O)COC2CCOCC2)c(Br)c1 (stereo not drawn) | -98.4% |
| COC[C@@H]1CCC[C@]12CN(Cc1ccco1)CCO2 | 8.67% |
| NC(=O)CSCCC(=O)NCC1CC1 | -0.71% |
| c1ccc2nc(N3CCOC(Cn4cncn4)C3)cnc2c1 (stereo not drawn) | -44.3% |
| NC(=O)c1ccc(N2CCN(CCCc3cn[nH]c3)CC2)cc1 | -62.8% |
| c1cnnc(N2CCCC(NCc3nc(C4CC4)no3)C2)c1 (stereo not drawn) | 58.5% |
| CCOc1ncccc1C(=O)N1CCCC(c2nncn2C)C1 (stereo not drawn) | -98.8% |
| Cc1cc(C)n(CC2CCCN2CC(=O)N(C)Cc2ccco2)n1 (stereo not drawn) | 4.71% |
| N#Cc1cc2cc(Cl)cnc2nc1O | -26.3% |
| COCC1CN(c2ccc(C)nn2)Cc2cnn(CC3CCOCC3)c21 (stereo not drawn) | 13.6% |
| Cn1cc(-c2nc(CN3CCOC(Cn4cncn4)C3)cs2)cn1 (stereo not drawn) | 26.5% |
| CC(NC(=O)NCc1ccoc1)c1ccc2c(c1)CCC(=O)N2 (stereo not drawn) | 36.4% |
| COC[C@@]12CC[C@@H](N3CCOCC3)C[C@H]1CCN(c1ccc(Cl)cn1)C2 | 16.7% |
| CCn1cc(NC(=O)NC(CO)Cc2c[nH]c3ccccc23)cn1 (stereo not drawn) | 32.3% |
| CCC(=O)c1ccc(Br)cc1NN1c2cc(Br)ccc2C(=O)C1(C)OC (stereo not drawn) | 70.6% |
| Cc1ccc(C(=O)NCCN2CCOCC2)c(=O)[nH]1 | -14.1% |
| Cc1nc(CCC(N)=O)cc(C2CCNCC2)n1 | -10.8% |
| Cc1noc(COCC(=O)Nc2cc(C)c(Br)cn2)n1 | -21.8% |
| Cc1noc(C)c1-c1cncc(C2CCCN2Cc2cn(C)cn2)n1 (stereo not drawn) | 26.8% |
| Cc1cnc(N2CCOC3(CCCN(CC(=O)N(C)C)C3)C2)nc1 (stereo not drawn) | -29.8% |
| Cc1cc(-c2cnc(NC3CCCC3)nc2-c2ccc(C)o2)on1 | 11.1% |
| Cc1nn(CC(C)C)c(C)c1CC(=O)N1CCCC(NS(C)(=O)=O)C1 (stereo not drawn) | 17.1% |
| Cc1ccc(CNC(=O)N2CCc3ccccc3C2CO)s1 (stereo not drawn) | 28.7% |

| Compound | INHIBITION |
| --- | --- |
| COc1cc(N2CCC3(C2)CN(c2cccnc2)C(=O)CN3C)ncn1 (stereo not drawn) | 30.3% |
| Cc1ccc(-c2nc(CN3CCCC3Cn3cncn3)cs2)o1 (stereo not drawn) | -15.5% |
| CCc1nnc2n1CCN(C(C(N)=O)c1ccc(F)cc1)C2 (stereo not drawn) | 1.45% |
| c1cncc(-c2noc(CN3CCCCC3Cn3cccn3)n2)c1 (stereo not drawn) | 33.8% |
| CCn1ccnc1CN1CCC(CNC(=O)c2ccc(C)nc2)C1 (stereo not drawn) | 26.8% |
| O=C(c1nsc(Cl)c1Cl)N1CCc2nc3sccc3c(=O)n2CC1 | -14.1% |
| Cc1nn(CCC#N)c(C)c1CCC(=O)N(C)Cc1ccc(F)cc1F | 78.3% |
| CC(C)S(=O)(=O)C(C)C(=O)NCc1ccccc1COc1ccccc1 (stereo not drawn) | -4.12% |
| CNC(=O)Cc1ccccc1NC(=O)N[C@H]1c2ccccc2C[C@H]1O | 54.5% |
| O=C(c1cccnc1)N1CCC2(CC1)CNc1c(F)cccc12 | 40.5% |
| CC(=O)Nc1nc(C2CCN(C(=O)C3CCC3)CC2)cs1 | 36.7% |
| O=S(=O)(c1ccccc1F)N1CCCC(c2nccs2)C1 (stereo not drawn) | 61.7% |
| NC(=O)c1cnn2c1NCC(CNCCCc1ccccc1)C2 (stereo not drawn) | 6.35% |
| O=C(Nc1ccc(Cl)cn1)C1CCCN(CCc2ccncc2)C1 (stereo not drawn) | 74.4% |
| OCc1cnc(Nc2ccccc2)nc1 | -7.27% |
| COCCCNC(=O)Cn1c(-c2cccc(Cl)c2)nc(C)cc1=O | 14.6% |
| Cn1ncnc1-c1ccnc(NCCCc2ccncc2)n1 | 94.3% |
| COc1ccc(S(=O)(=O)NCC(N)c2ccccc2)c(C)c1 (stereo not drawn) | 24.8% |
| CN(C)c1cc(C(=O)Nc2ccccc2C(=O)NC(C)(C)C)ccn1 | 7.4% |
| CC(=O)N1[C@H](Cn2cncn2)C[C@@H]2CN(Cc3ccccn3)CC[C@@H]21 | 34.1% |
| c1cncc(NCCNC2CCSC2)c1 (stereo not drawn) | 29.7% |
| CCC(C)NC(=O)CS(=O)(=O)Cc1cc(Cl)c2c(c1)OCCCO2 (stereo not drawn) | -58.7% |
| CSc1nnc(C2CCN(C(=O)N3CCCC3)CC2)n1C | 16.185% |
| CCCN1CCCN(S(=O)(=O)c2cnc3onc(C)c3c2)CC1 | 56.7% |
| O=C(NCC1Cn2nnc(-c3cccc(F)c3)c2CO1)c1ccc[nH]1 (stereo not drawn) | 9.63% |
| OC(COc1ccccc1)CN1CCN(c2nccs2)CC1 (stereo not drawn) | 27.7% |

| Compound | INHIBITION |
| --- | --- |
| CCc1cc(N2CCC(NC(=O)CCC3CCCO3)CC2)ncn1 (stereo not drawn) | 37.6% |
| O=c1ccc(S(=O)(=O)N2CCCC2)cn1CC1CCCCO1 (stereo not drawn) | -15% |
| CCN(CC)Cc1cc(=O)n2c(n1)CN(C(=O)c1ccc[nH]1)CCC2 | 58.4% |
| Cn1cc(NC(=O)Nc2cccc3cccnc23)ccc1=O | 37.9% |
| Cn1cc(CN2CCCC23CCN(C(=O)c2ccncc2)CC3)cn1 | 36.4% |
| Cc1nn(C)c(Cl)c1C1CCCN1C(=O)c1csnn1 (stereo not drawn) | 10% |
| Cc1ccc(CN2CCCC3(CCCCN3S(C)(=O)=O)C2)s1 (stereo not drawn) | 14.9% |
| CCOCC(O)CN1CCN(C(=O)Cc2ccccc2Cl)CC1 (stereo not drawn) | 25.6% |
| O=C(NCCn1ccnc1)c1ccn(-c2ccccc2)n1 | 1.78% |
| CC(Cn1cncn1)NC(=O)NCC(C)(C)c1ccc(F)cc1 (stereo not drawn) | 64.5% |
| CCn1cc(-n2cc3nc(N4CCC(O)CC4)[nH]cc-3c2=O)cn1 | -10.6% |
| Cc1cccc(-n2ncc3c2CCCC3NCc2cccc(O)c2)c1C (stereo not drawn) | 31.9% |
| Cc1noc(C)c1CN1CC[C@H](OCC2CC2)[C@@H](Cc2ccccc2)C1 | 53.2% |
| CN1CCN(Cc2c(Cl)ccc(O)c2Cl)CC1C(=O)O (stereo not drawn) | -27.6% |
| N#Cc1cccc(CN2C[C@@H](NC(=O)C3CC3)[C@H]3OCCC[C@H]32)c1 | 42% |
| CCOC(=O)c1nc(COc2c(C)occc2=O)no1 | 41.7% |
| CC(C)Oc1ncccc1CNC(=O)c1cnccn1 | 7.12% |
| CC(C)NC(=O)c1cc(Br)c2c(c1)OCCO2 | -48.4% |
| CCc1nnc(Nc2cccc(C3CCN(C)CC3)n2)s1 | 12.3% |
| O=C(Cn1ccc2ccc(Br)cc21)NCc1ccc(C(=O)O)cc1 | -30.8% |
| CCn1ncc(CNC(=O)c2cn(CCC3CCCCN3)nn2)c1C (stereo not drawn) | 83.8% |
| CS(=O)(=O)NCc1noc2c1CN(C(=O)C1CCC1)CC2 | 18.6% |
| CCN1CCC2(CC1)CC(Nc1ncccn1)CO2 (stereo not drawn) | 45.7% |
| CCc1ncc(-c2nccn2-c2cccc(CC(=O)O)c2)cn1 | 16.3% |
| CCCS(=O)(=O)NCC1OCCc2cn(CC3CCOCC3)nc21 (stereo not drawn) | 55.5% |
